HP1b binding inh – inhibitors of HP1-beta chromodomain binding to methylated histone tails; P83916; AlphaScreen HP1-beta / biotin-H3K9me3 peptide binding; Potency, µM (highest dose often 114 µM), usual class: inhibitors; hit rate 0.56% among 390,000; AID 540317; further: nearly all actives have a fitted effect of over 70% in size
Target sequence (P83916 whole entry, looked up): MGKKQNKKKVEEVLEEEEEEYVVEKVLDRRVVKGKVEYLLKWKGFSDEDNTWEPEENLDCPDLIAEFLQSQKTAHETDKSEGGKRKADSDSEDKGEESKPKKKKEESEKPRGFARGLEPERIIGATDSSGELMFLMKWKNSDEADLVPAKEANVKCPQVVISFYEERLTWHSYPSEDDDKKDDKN
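AlphaScreen: HP1-beta (50 nM) preformed 30 min with biotin-H3(1-18)K9me3 peptide (50 nM) in PBS pH 7.4, 0.01% Tween-20. Compound added for 30 min at RT, then streptavidin donor/nickel chelate acceptor beads (10 ug/mL) for 30 min.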
G9a inh – G9a (human) methyltransferase inhibition; G9a H3K9 monomethylation, AlphaScreen, 2 h; AID 504332; hit rate 8.8% among 350,000; Q96KQ7; Potency, µM (highest dose often 102 µM), hits mostly inhibitors; further: nearly all actives have a fitted effect of over 75% in size
Target sequence (Q96KQ7 913-1193 limits assumed): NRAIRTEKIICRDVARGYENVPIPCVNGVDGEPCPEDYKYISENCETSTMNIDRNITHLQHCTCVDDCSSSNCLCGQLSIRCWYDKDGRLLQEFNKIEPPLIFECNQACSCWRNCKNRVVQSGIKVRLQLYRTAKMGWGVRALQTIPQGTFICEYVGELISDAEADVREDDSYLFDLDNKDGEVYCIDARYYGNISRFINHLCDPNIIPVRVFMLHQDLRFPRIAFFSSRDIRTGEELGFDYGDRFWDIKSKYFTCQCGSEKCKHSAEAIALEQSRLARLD
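AlphaScreen detection with an anti-monomethyl H3K9 antibody quantified product after a 2 h room-temperature reaction containing 500 nM biotinylated H3K9 peptide, 20 µM SAM and 20 nM enzyme, which had been preincubated 15 min with compound.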
BAZ2B block – BAZ2B (human) inhibition; Potency, µM (highest dose often 114 µM), hits mostly inhibitors; Q9UIF8; AID 504333; hit rate 4.4% among 360,000; AlphaScreen BAZ2B-H3K14Ac peptide displacement; further: nearly all actives have a fitted effect of over 60% in size
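AlphaScreen displacement: compounds (up to 110uM) incubated 30 min at room temperature with a preformed 50 nM BAZ2B/50 nM biotinylated H3K14Ac peptide complex in PBS pH 7.4 with Tween-20. Donor and acceptor beads at 10 ug/mL final added, 20 min light-protected before reading.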
JMJD2A Tudor – blocks the human JMJD2A Tudor domain; O75164; AlphaScreen JMJD2A-Tudor / H3K4me3 peptide binding; Potency, µM (top dose mostly 114 µM), hits mostly inhibitors; hit rate 4.4% among 390,000; further: nearly all actives have a fitted effect of over 50% in size
L3MBTL1 block – L3MBTL1 (human) inhibition | AlphaScreen L3MBTL1–H3K9me1 peptide binding | Potency, µM (series often up to 57.1 µM), hits mostly inhibitors | hit rate 0.66% among 230,000; further: nearly all actives have a fitted effect of over 60% in size
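AlphaScreen proximity signal between nickel-chelate acceptor and streptavidin donor beads (final 10 ug/mL) reports binding of 50 nM L3MBTL1 to 75 nM biotin-H3 K9me1 peptide; complex incubated with compounds 30 min at room temperature; cefsulodin titration as control.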
Numbers stand for hits; 0 = inactive; ? = inconclusive; - = no result shown; [ ] = another dose, or the depositor's remark. Sampled rows, rich in hits. Any-hit rate of the full collection: about 11%. The call rests on the fitted dose curve; in most records, active means well fitted inhibition curve with a large enough effect; inconclusive means small, poorly fitted or top-dose-only effect; inactive means no such curve, though single readings can be large or run the other way.

SMILES	HP1b binding inh	G9a inh	BAZ2B block	JMJD2A Tudor	L3MBTL1 block
COc1ccc(-c2csc3ncnc(N4CCN(c5cccc(OC)c5)CC4)c23)cc1	0	-	0	0	-
CSCCC(NC(=O)c1cccc(S(=O)(=O)N2CCN(C(C)=O)CC2)c1)c1nc2ccccc2[nH]1 (stereo not given)	0	-	-	0	-
CCOCCn1c(SC)nc2c1c(=O)[nH]c(=O)n2C	?	?	0	89µM	0
CCCCN(C(=O)c1cc(-c2ccco2)nc2ccccc12)c1c(N)n(CCCC)c(=O)[nH]c1=O	0	?	?	?	?
CC(C)c1ccc(OCc2ccc(C(=O)O)o2)cc1	0	?	79µM	0	-
NC(=O)C1CCN(Cc2nc3cc(C(F)(F)F)ccc3c(=O)[nH]2)CC1	0	14µM	0	0	0
CN1CCN(c2nnc(-c3ccc(Cl)cc3)c3ccccc23)CC1	0	0[2.33 µM]	0	0	-
Oc1ccccc1Nc1ccccn1	0	?	0	0	-
COCCCNC(=O)c1ccc(Cn2c(=O)c3cccn3c3cccnc32)cc1	0	0	0	0	-
Cc1ccc(CN2CCSCC2)c(C)c1	?	4.5µM	?	0	0
O=S(=O)(c1ccc2c(c1)OCCO2)N1CCN(S(=O)(=O)c2cccc(Cl)c2F)CC1	-	-	-	0	-
O=C(Cc1ccccc1)N(Cc1cccnc1)c1nc2c(Cl)cccc2s1	0	0	?	0	-
O=S(=O)(c1cc(Cl)ccc1Cl)N1CCN(Cc2ccc3c(c2)OCO3)CC1	0	0	0	0	-
CC1(OC(=O)c2cccs2)C(=O)C=C2C=C3CCCN3C=C2C1=O (stereo not given)	?	0	44.7µM	56.2µM	-
CCOC(=O)C1=C(CN2CCN(c3ccccc3F)CC2)NC(=O)NC1c1ccc(OC)cc1 (stereo not given)	0	0	?	0	-
Cc1ccc(-c2csc(=Nc3cccnc3)n2CCCn2ccnc2)cc1C	?	?	13µM	?	?
Cc1ccnc(NC(=O)c2cccc([N+](=O)[O-])c2C)c1	0	0	0	0	0
COc1cccc(NCc2cccn2-c2nnc(N3CCC(C)CC3)s2)c1	0	?	0	0	-
Cc1ccc(S(=O)(=O)/N=C(\Sc2ccccc2)c2ccccc2)cc1	0	0[12.7 µM]	0	0	0
CC(=O)NCCCN(Cc1ccc(Cl)c(Cl)c1)c1ccc(Br)cn1	0	-	-	0	-
Cc1ccc(CC(=O)Nc2ccncc2)cc1	0	50µM	0	0	0
O=C(O)C1Nc2c(cccc2C(F)(F)F)C2C=CCC12 (stereo not given)	-	2.51µM	39.8µM	-	-
CCCN1C(C(=O)c2ccccc2)=C(OC(=O)COc2ccccc2)c2ccccc2S1(=O)=O	0	8.91µM	0	?	-
COc1ccc(NC(=O)c2ccc(NC(=O)CSc3nccc(=O)[nH]3)cc2)cc1	0	?	56.2µM	?	-
N#C/C(=C(/O)C(Cl)(Cl)Cl)c1nc2ccccc2[nH]1	0	0	0	50µM	0
SMILES	HP1b binding inh	G9a inh	BAZ2B block	JMJD2A Tudor	L3MBTL1 block
Cc1c(Cl)cccc1NC(=O)C1CCCN(c2nnc(-n3c(C)ccc3C)s2)C1 (stereo not given)	0	0	0	0	-
COC(=O)C(Cc1ccccc1)NC(=O)c1cc(=O)[nH]c2ccccc12 (stereo not given)	0	0	0	0	0
c1ccc2c(c1)CCN(c1nc(CN3CCOCC3)nc3sc4c(c13)CCCC4)C2	?	?	35µM	0	0
Cc1ccc2c(c1)NC(=O)C(CC(=O)NCCCN1CCCC1)O2 (stereo not given)	0	0	0	0	-
CCCCOC(=O)c1ccc(NC(=O)CSc2nc3c(c(=O)[nH]2)CCC3)cc1	0	?	0	0	-
CC(=O)N(CC(O)CN(C(C)=O)c1c(I)c(C(=O)NC[C@@H](O)CO)c(I)c(C(=O)NC[C@@H](O)CO)c1I)c1c(I)c(C(=O)NC[C@@H](O)CO)c(I)c(C(=O)NC[C@@H](O)CO)c1I	-	0[21.5 µM]	-	-	-
CCOCCCNC(=O)c1cc2c(s1)-c1ccccc1SC2	0	10µM	0	0	-
CN1CCN(C(=S)NC(=O)c2ccc(S(=O)(=O)N3CCOCC3)cc2)CC1	0	?	?	45µM	0
CC(=O)Nc1ccc(NC(=O)C(C)Sc2nc3ccccc3c(=O)n2CC2CCCO2)cc1 (stereo not given)	0	?	0	0	0
CC(=O)c1cccc(NC(=O)CSc2ccc(-c3ccco3)nn2)c1	0	31.6µM	0	?	-
CCOc1ccc(N=c2scc(-c3ccccc3)n2CCO)cc1	?	16µM	8.9µM	?	-
CS(=O)(=O)CCSc1ncccc1C(=O)NCc1cccs1	0	0	0	0	0
CCCCN1CCc2c([nH]c3ccccc23)C1=O	0	0[12.7 µM]	0	0	-
Nc1ccccc1Nc1ccccc1	?	-	45µM	45µM	0
O=C(CSc1nnc(-c2ccncc2)n1Cc1ccccc1)Nc1nccs1	0	0[12.7 µM]	0	89µM	0
O=C(Nc1c(C(=O)N2CCN(c3ccccc3F)CC2)oc2ccccc12)c1cccc(F)c1	0	0	?	0	-
CC1CCN(C(=S)c2ccc([N+](=O)[O-])cc2)CC1	?	7.9µM	?	0	0
N#Cc1c(NC(=O)c2cc([N+](=O)[O-])ccc2N2CCOCC2)sc2c1CCCC2	0	?	56µM	?	0
O=C(Nc1cccc(OCc2cc(=O)n3ccccc3n2)c1)Nc1cccc(C(F)(F)F)c1	0	0	0	0	-
C/C(=N\Nc1cccc2cccnc12)c1ccc[nH]1	0	0	?	?	0
O=C(O)CCN1C(=O)/C(=C2\C(=O)N(Cc3ccccc3Cl)c3ccccc32)SC1=S	-	?	7.9µM	-	-
CCn1c(SCC(N)=O)nnc1-c1ccc2[nH]c(C)c(C)c2c1	0	0	0	0	0[11.4 µM]
Cc1ccc2sc(-c3ccc(NC(=O)/C=C\C(=O)O)cc3)nc2c1	0	50µM	-	0	-
Oc1ccc(N=Nc2ccccc2C(F)(F)F)c2cccnc12	0	0[2.33 µM]	5.6µM	10µM	-
O=C(CSc1nnc(-c2ccncc2)n1Cc1ccco1)Nc1nc(-c2ccccc2)cs1	0	28µM	0	0	-
SMILES	HP1b binding inh	G9a inh	BAZ2B block	JMJD2A Tudor	L3MBTL1 block
Cc1oc2ccc(O)c(CN3CCCCCC3)c2c1C(=O)Nc1cccc(C(F)(F)F)c1	0	0	?	0	-
NC(=O)CSc1ncc2c(n1)-c1ccccc1N(Cc1cccc(F)c1)S2(=O)=O	0	0	0	0	-
Cc1ccnc(SC2CC(=O)N(c3ccc([N+](=O)[O-])cc3)C2=O)n1 (stereo not given)	0	35µM	0	0	0
CC1=C(C(=O)O)N2C(=O)C(NC(=O)c3ccccc3Cl)C2SC1 (stereo not given)	0	1.78µM	0	0	-
O=C(O)[C@H](Cc1ccccc1)NC(=O)N1CCCCCC1	0	0	0	0	-
COc1ccc(S(=O)(=O)N2CCC(C(=O)NCCC(=O)Nc3ccc(Cl)cc3)CC2)cc1	0	0	0	0	-
Cc1[nH]n2c(=O)c3c(nc2c1-c1ccc(F)cc1)CCCC3	0	0	0	0	0
CSc1ncc(C(=O)Nc2c(C)cccc2C)c(-c2ccccc2)n1	0	0	0	0	-
Nc1c(Cl)ncnc1N/N=C/c1cccc(O)c1	0	0[12.7 µM]	0	0	-
CCOc1ccc(N2CC(C(=O)OCC(=O)c3ccc(OC)cc3)CC2=O)cc1 (stereo not given)	0	0	0	56.2µM	-
CCCN(C(=O)c1noc2c1COc1ccc(C)cc1-2)c1ccc(Cl)c(Cl)c1	0	0	0	0	-
CCC(=O)O	-	0	-	-	-
